Hits are enriched below; roughly 5.7% of the tested compounds scored in any of these assays.
AHR act: human AHR activation; P35869; AHR-responsive luciferase reporter cells, luminescence; activation, % at 5 µM; 2.5% of 320,000 active; AID 2796; in the data active means activation above about 47%;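 further: 0% = vehicle wells and 100% = reference agonist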
DAX1 inh-1: blocks DAX1 repression of SF-1 activated StAR promoter. 1.1% of 370,000 active. AID 652010. inhibition, % at 6.8 µM. HEK293T StAR-luciferase reporter, SF-1/DAX-1 repression relief;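 active means inhibition above the mean over all tested compounds plus 3 SD, cut at about 3.6% in these data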;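 further: 0% = DAX-1 cells with DMSO and 100% = cells lacking DAX-1 with DMSO; higher inhibition means more luminescence from relief of DAX-1 repression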
ssDAF12 agonist: activates DAF-12 receptor from parasite S. stercoralis. HEK293 ssDAF-12/GRIP1 lit1-tk-luc reporter, luminescence; % of 3 µM dafachronic acid response. activation, % at 6.8 µM. 1% of 370,000 active;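 active means activation above the mean over all tested compounds plus 3 SD, cut at about 0.9% in these data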;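 further: 0% = DMSO-only wells and 100% = 3 µM delta7-dafachronic acid wells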
hcDAF12 agonist: activators of H. contortus DAF-12 nuclear receptor; 1.4% of 370,000 active; HEK293 hcDAF-12 lit1-tk-luc reporter, luminescence; 0% DMSO, 100% Δ7-dafachronic acid; activation, % at 6.8 µM;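 active means activation above the mean of all tested compounds plus 3 SD, cut at about 5.5% in these data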;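 further: 100% = response to 3 µM Δ7-dafachronic acid high control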
hgDAF-12 ag: hgDAF-12 agonism, primary luciferase screen; HEK293 GAL4-hgDAF12 UAS-luciferase reporter, agonist luminescence; normalized to butyrate control; activation, % at 6.8 µM; 1.8% of 370,000 active; AID 687014;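 active means activation above a cutoff set at the mean of all screened compounds plus 3 SD, cut at about 10% in these data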;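 further: 0% = DMSO wells and 100% = sodium butyrate wells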
DAX1 inh-2: NR0B1 (DAX1) inhibition | HEK293 Gal4-DAX1 luciferase reporter, luminescence | 0.99% of 340,000 active | P51843 | inhibition, % at 6.75 µM;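 active means inhibition above the mean over all tested compounds plus 3 SD, cut at about 4.2% in these data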;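 further: 0% = DAX1-transfected cells with DMSO and 100% = empty-vector control cells with DMSO; inhibition shows as a rise in luminescence from relieved DAX1 repression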
Target sequence (P51843 207-470 limits assumed): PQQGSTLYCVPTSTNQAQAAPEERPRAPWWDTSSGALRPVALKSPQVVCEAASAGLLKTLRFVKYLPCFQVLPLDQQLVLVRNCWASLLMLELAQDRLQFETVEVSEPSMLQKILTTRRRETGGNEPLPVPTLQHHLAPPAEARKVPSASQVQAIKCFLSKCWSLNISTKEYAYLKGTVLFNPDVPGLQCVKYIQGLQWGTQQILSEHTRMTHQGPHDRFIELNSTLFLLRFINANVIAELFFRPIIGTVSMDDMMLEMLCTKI
The depositor's hits bear a star.

CN(C)C(=O)COc1ccc(Br)cc1 was read as AHR act -2, DAX1 inh-1 0, ssDAF12 agonist -1, hcDAF12 agonist 0, hgDAF-12 ag -2 and DAX1 inh-2 3.
CCOc1ccccc1Nc1cc(C)nc2ccc(C)cc12 was read as AHR act 48*, DAX1 inh-1 0, ssDAF12 agonist -1, hcDAF12 agonist -1, hgDAF-12 ag 0 and DAX1 inh-2 -1.
Screening O=C1c2nc3ccccn3c2C(=O)N1Cc1ccccc1 returned AHR act 9, DAX1 inh-1 0, ssDAF12 agonist 1.4*, hcDAF12 agonist 1, hgDAF-12 ag 2 and DAX1 inh-2 0.
`COC(=O)c1[nH]c2cc(C)ccc2c1NC(=O)CN1CCCc2ccccc21` gave AHR act 67*, DAX1 inh-1 0, ssDAF12 agonist 0, hcDAF12 agonist 4, hgDAF-12 ag 2 and DAX1 inh-2 1.
Screening Cc1cc(C(=O)C(=O)O)c(C)n1-c1ccc(Cl)c(Cl)c1 returned AHR act 2, DAX1 inh-1 0, ssDAF12 agonist 1.0*, hcDAF12 agonist 0, hgDAF-12 ag -2 and DAX1 inh-2 0.
Clc1ccc2oc(-c3ccccc3)cc(=NCCCN3CCOCC3)c2c1 was read as DAX1 inh-1 2, ssDAF12 agonist 0, hcDAF12 agonist 4, hgDAF-12 ag 16* and DAX1 inh-2 2.
`COc1cc(OC)nc(Nc2nc(C(N)Cc3ccc(C(F)(F)F)cc3)cs2)n1` (configuration not stated) gave DAX1 inh-1 0, ssDAF12 agonist -1, hcDAF12 agonist 0 and hgDAF-12 ag 1.
For Cc1n[nH]c(=S)n1/N=C/c1ccc(OCc2ccc(Cl)cc2)cc1 the results were AHR act -4, DAX1 inh-1 1, ssDAF12 agonist -1, hcDAF12 agonist 2, hgDAF-12 ag 13* and DAX1 inh-2 3.
For CC(C)CN1CCC(=O)N(CCSc2ccccc2)CC1 the results were AHR act 8, DAX1 inh-1 2, ssDAF12 agonist 0, hcDAF12 agonist 2, hgDAF-12 ag 7 and DAX1 inh-2 4.
Screening COc1ccc(-c2cc(-c3ccc(Cl)cc3)n[nH]2)c(O)c1 returned AHR act 7, DAX1 inh-1 2, ssDAF12 agonist 0, hcDAF12 agonist 5, hgDAF-12 ag 11* and DAX1 inh-2 5.4*.
For O=C(COC(=O)c1ccc(Sc2ccccc2)c([N+](=O)[O-])c1)NC1CCCc2ccccc21 (configuration not stated) the results were AHR act 0, DAX1 inh-1 0, ssDAF12 agonist -1, hcDAF12 agonist 2, hgDAF-12 ag 0 and DAX1 inh-2 2.
Screening Oc1sc(C=Nc2ccccc2)c2ccccc12 returned AHR act 50*, DAX1 inh-1 1, ssDAF12 agonist 0, hcDAF12 agonist 1, hgDAF-12 ag 1 and DAX1 inh-2 4.
For COc1ccc(N2CCN(CCNC(=O)CCCn3c(=O)[nH]c4cc(Cl)ccc4c3=O)CC2)cc1 the results were AHR act 3, DAX1 inh-1 1, ssDAF12 agonist -1, hcDAF12 agonist 0, hgDAF-12 ag -2 and DAX1 inh-2 0.
For COc1ccc(OC)c(N(CC(=O)N2CCCC2)S(C)(=O)=O)c1 the results were AHR act -3, DAX1 inh-1 0, ssDAF12 agonist -1, hcDAF12 agonist 0, hgDAF-12 ag 0 and DAX1 inh-2 4.5*.
CCC(=O)c1ccc(OCc2ccc(C#N)cc2)cc1 was read as AHR act 1, DAX1 inh-1 2, ssDAF12 agonist 0, hcDAF12 agonist 0, hgDAF-12 ag 12* and DAX1 inh-2 2.
`CC(=O)Nc1ccc(SCC(=O)NCCc2ccc(F)cc2)cc1` gave AHR act 0, DAX1 inh-1 0, ssDAF12 agonist -1, hcDAF12 agonist 0, hgDAF-12 ag -1 and DAX1 inh-2 0.
Screening Cc1ccc(NC(=O)C2CC(=O)Nc3nncn32)cc1 (configuration not stated) returned AHR act 5, DAX1 inh-1 0, ssDAF12 agonist 8.3*, hcDAF12 agonist 2, hgDAF-12 ag 3 and DAX1 inh-2 0.
Cc1cccc(N2CCN(C(=O)COc3ccc4c(c3)CCC4)CC2)c1C was read as AHR act 2, DAX1 inh-1 1, ssDAF12 agonist -1, hcDAF12 agonist 0, hgDAF-12 ag 0 and DAX1 inh-2 0.
